TTR transcr act: increases transthyretin transcription; SH-SY5Y TTR promoter Gaussia luciferase, luminescence; 100% = recombinant luciferase protein wells; activation, % at 16.7 µM; hit rate 1.3% among 92,000;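 active means activation above the mean of all tested compounds plus 3 SD, cut at about 9.5% in these data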;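 further: cells exposed to compounds for one day before reading; 0% = median of all test compound wells on the plate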
HuH7 TTR inh: decreases TTR transcription in HuH7 cells in activator counter-screen; hit rate 4% among 1,100; shares compounds with TTR transcr act; inhibition, % at 16.7 µM; HuH7 TTR promoter-Gaussia luciferase reporter, luminescence;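 active means average inhibition above the solvent-only control wells' mean plus 3 SD, cut at about 15% in these data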;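 further: 0% = cells with DMSO only and 100% = cells with inhibitor control FD; inhibitors lower well luminescence so higher value means more inhibition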
TTR up confirm: human TTR transcription activation, confirmation | shares compounds with TTR transcr act | SHSY5Y TTR promoter Gaussia luciferase, luminescence; 100% = purified Lucia enzyme wells, no cells | activation, % at 16.7 µM | 1,100 tested, under 10 active;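 active means mean activation above a set limit taken from the earlier primary screen, cut at about 11% in these data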;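 further: 0% = DMSO-treated cells and 100% = recombinant Lucia luciferase without cells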
* marks the source's active call; other numbers are inactive results. The entries come from a sample that favours hits as a whole.

SMILES	TTR transcr act	others
Cc1cccc(N2CCN(C(=S)NC3CCCCC3)CC2)c1C	12.2*	HuH7 TTR inh=11.9;TTR up confirm=0.6
O=C(COC(=O)C1CCN(C(=O)c2ccc(Cl)cc2)CC1)c1ccco1	2.0
CC(C(=O)NCc1cccnc1)c1ccc([N+](=O)[O-])cc1 (configuration not stated)	-0.1
CSc1nc(NCC(C)C)nc(N2CCOCC2)n1	14.8*	HuH7 TTR inh=-3.0;TTR up confirm=0.2
CCCCN(C)S(=O)(=O)c1c(C)[nH]c(=O)[nH]c1=O	-0.4
CC1CCCCC1NC(=O)CSc1nnc(COc2ccc(Cl)cc2)o1 (configuration not stated)	-1.2
O=C(NC12CC3CC(CC(C3)C1)C2)N(Cc1ccccc1)Cc1ccncc1	-1.6
CCCNC(=O)C(Cc1ccccc1)NC(=O)c1cccc([N+](=O)[O-])c1 (configuration not stated)	0.4
Cc1cccc(N(Cc2cc3cc(C)ccc3[nH]c2=O)C(=O)c2cccs2)c1	-1.6
COc1cc(/C(C)=N/NC(=O)Cc2c(C)[nH][nH]c2=O)ccc1O	13.5*	HuH7 TTR inh=-5.0;TTR up confirm=0.1
Cc1cc(N2CCN(C(=O)c3ccco3)CC2)n2ncnc2n1	-1.7
CC[C@]1(C(=O)OC)[C@H]2C(=O)N(Cc3ccccc3)C(=O)[C@H]2[C@H]2CN=C(SC)N21	2.2
O=C(CCc1ccccc1)N1CCCC1	11.4*	HuH7 TTR inh=-4.6;TTR up confirm=-0.3
COc1n[nH]c(C(=O)Nc2cc(F)ccc2C)c1[N+](=O)[O-]	10.4*	HuH7 TTR inh=-15.3;TTR up confirm=-1.0
C=CCN(C)C(C#CCCCC)c1ccccc1 (configuration not stated)	1.0
Cc1ccc(/C(N)=N/OC(=O)c2ccc(Cl)cc2Cl)cc1	19.8*	HuH7 TTR inh=6.4;TTR up confirm=-0.5
Cc1ccc(S(=O)(=O)N2O[C@@H](c3ccccc3)C[C@H]2CON2C(C)(C)CCCC2(C)C)cc1	-0.9
O=S(=O)(NCc1csc(-c2cccnc2)n1)c1ccc(Br)cc1	0.5
C[C@H]1CN([C@@H](C)CO)S(=O)(=O)c2ccc(Br)cc2O[C@H]1CN(C)C(=O)Cc1ccccc1	1.7
CC(C)(Cc1nc2ccccc2[nH]1)C(=O)O	2.3
COc1cc(C(=O)OCC(=O)NCc2ccc(F)cc2)cc(NC(=O)c2cccs2)c1OC	-1.9
COc1ccc(C(=O)C2CCCN(C(=O)c3c4c(nn3C)CCCC4)C2)cc1F (configuration not stated)	2.2
O=C(Nc1ccc(NC(=O)c2ccccc2)c2ccccc12)c1ccccc1	-1.4
CC(=O)NCc1ccc(-c2csc(NC(=O)CCc3nc4ccccc4c(=O)[nH]3)n2)s1	-0.3
Cc1nc(Nc2ccc(Cl)c(Cl)c2)sc1C(=O)Nc1ccccc1	-3.0
SMILES	TTR transcr act	others
CC(=O)Nc1cccc(-c2ccnc3c2CC(C(=O)Nc2cccc(NS(C)(=O)=O)c2)O3)c1 (configuration not stated)	16.8*	HuH7 TTR inh=-21.9;TTR up confirm=0.6
CC[C@]12c3[nH]c4cc(CCC(=O)N(C)C)ccc4c3CCN1C(=O)[C@@H](CC(=O)NCCc1ccccn1)C[C@@H]2C(=O)N1CCN(C(=O)c2ccco2)CC1	2.0
CCCCSc1nc(O)c(Cc2ccccc2)c(=O)[nH]1	2.3
CC(C(=O)Nc1ccc(C#N)cc1)N(C)Cc1cccs1 (configuration not stated)	0.4
CSCCC(NC(=O)COc1ccccc1)C(=O)N1CCN(C(C)=O)CC1 (configuration not stated)	-1.3
CCN(c1ccccc1)S(=O)(=O)c1ccc(Cl)nc1	19.3*	HuH7 TTR inh=-4.3;TTR up confirm=1.3
CC1CCCN(C(=O)COC(=O)C2=COCCO2)C1 (configuration not stated)	3.6
c1ccc(-c2nnc(-c3ccccn3)c(-c3ccccn3)n2)nc1	-0.9
O=C(COC(=O)c1ccccc1O)NNC(=O)c1ccc(Br)cc1	9.9*	HuH7 TTR inh=-5.1;TTR up confirm=2.2
COc1cc2cc(CN(CCc3cccc(C)c3)C(=S)NCCCN(C)C)c(=O)[nH]c2cc1OC	-1.5
CNc1ncnc(NC)c1[N+](=O)[O-]	0.7
O=C(Cn1cc(S(=O)(=O)Cc2ccc([N+](=O)[O-])cc2)c2ccccc21)N1CCOCC1	1.1
O=C(NNc1ccccc1)Nc1cc(Cl)ccc1Cl	-1.3
O=C(Cc1cccs1)N1CCN(S(=O)(=O)c2ccccc2)CC1	1.1
COc1ccc(C(=O)O/N=C(\N)Cc2cccs2)cc1OC	2.8
O=C(c1cc2nc(-c3ccc(F)cc3)cc(C(F)(F)F)n2n1)N1CCCCC1c1cccnc1 (configuration not stated)	-5.3
O=C(O)CCC(=O)N1CCN(S(=O)(=O)c2cccs2)CC1	3.9
C[C@H]1[C@@H](O)CC[C@@]23CCCN2C(=O)CCC[C@@H]13	0.8
COc1cc(-n2c(-c3ccccc3)n[nH]c2=S)c(OC)cc1Cl	0.2
CC(=O)N1c2ccc(S(=O)(=O)NCC3CCC(C(=O)NC4CCCCC4C)CC3)cc2CC1C (configuration not stated)	-3.0
O=C(CCNC(=O)c1ccccc1)Nc1ccc(F)c(Cl)c1	3.2
C[C@H]1[C@H](N(Cc2ccccc2)Cc2ccccc2)CC[C@@]23CCCN2C(=O)CCC[C@@H]13	0.1
Cc1c(C)c2cc(Cl)c(OCC(=O)NCCCn3ccnc3)cc2oc1=O	1.6
Cc1nc(NCCCn2ccnc2)c2oc3ccccc3c2n1	48.5*	HuH7 TTR inh=-0.9;TTR up confirm=0.7
O=S(=O)(Cc1ccc(Cl)cc1)NCc1ccc2c(c1)OCO2	-0.5
SMILES	TTR transcr act	others
CC(CC(=O)O)Nc1ccccc1O (configuration not stated)	0.1
CCOC(=O)c1cnc(-c2ccc(C(F)(F)F)cn2)[nH]c1=O	0.7
COc1ccc(/C(C)=N/NC(=O)Cc2c(C)nc(C)[nH]c2=O)cc1	1.8
O=C(CCCSc1nc2ccccc2[nH]1)Nc1ccccc1	-0.4
O=C(NCCc1ccccc1)C1CCN(S(=O)(=O)c2cccc3nonc23)CC1	-2.9
COc1cc(C(C)=O)ccc1OCC(=O)Nc1ccc(C)c(S(=O)(=O)N2CCCCCC2)c1	-5.4
O=c1ccn([C@@H]2O[C@H](CNCc3ccc(-n4cccn4)cc3)[C@@H](O)[C@H]2O)c(=O)[nH]1	-0.9
CCc1nc2ccc(C(=O)NCCc3c[nH]c4ccccc34)cn2c1N(C)Cc1ccc(N(C)C)cc1	-1.9
COc1ccc(CSc2nncn2C)cc1F	-1.8
COc1cc(NC(=O)c2ccccc2Cl)ccc1NC(=O)c1ccco1	-1.6

Compound activity (PubChem)
